Screens: PubChem BioAssay, National Center for Advancing Translational Sciences (NCATS)
L3MBTL1 inh-1 – inhibitors of human L3MBTL1; Q9Y468; AlphaScreen L3MBTL1–H3K9me1 peptide binding; Potency, µM (top dose mostly 57.1 µM), for the others: at the highest dose activity, negative = inhibition, hits mostly inhibitors; hit rate 0.66% among 230,000; AID 485360; also: % is scaled to controls: 0 for no effect and ±100 for the full control effect; nearly all actives have a fitted effect of over 60% in size
Target sequence (Q9Y468 whole entry, looked up): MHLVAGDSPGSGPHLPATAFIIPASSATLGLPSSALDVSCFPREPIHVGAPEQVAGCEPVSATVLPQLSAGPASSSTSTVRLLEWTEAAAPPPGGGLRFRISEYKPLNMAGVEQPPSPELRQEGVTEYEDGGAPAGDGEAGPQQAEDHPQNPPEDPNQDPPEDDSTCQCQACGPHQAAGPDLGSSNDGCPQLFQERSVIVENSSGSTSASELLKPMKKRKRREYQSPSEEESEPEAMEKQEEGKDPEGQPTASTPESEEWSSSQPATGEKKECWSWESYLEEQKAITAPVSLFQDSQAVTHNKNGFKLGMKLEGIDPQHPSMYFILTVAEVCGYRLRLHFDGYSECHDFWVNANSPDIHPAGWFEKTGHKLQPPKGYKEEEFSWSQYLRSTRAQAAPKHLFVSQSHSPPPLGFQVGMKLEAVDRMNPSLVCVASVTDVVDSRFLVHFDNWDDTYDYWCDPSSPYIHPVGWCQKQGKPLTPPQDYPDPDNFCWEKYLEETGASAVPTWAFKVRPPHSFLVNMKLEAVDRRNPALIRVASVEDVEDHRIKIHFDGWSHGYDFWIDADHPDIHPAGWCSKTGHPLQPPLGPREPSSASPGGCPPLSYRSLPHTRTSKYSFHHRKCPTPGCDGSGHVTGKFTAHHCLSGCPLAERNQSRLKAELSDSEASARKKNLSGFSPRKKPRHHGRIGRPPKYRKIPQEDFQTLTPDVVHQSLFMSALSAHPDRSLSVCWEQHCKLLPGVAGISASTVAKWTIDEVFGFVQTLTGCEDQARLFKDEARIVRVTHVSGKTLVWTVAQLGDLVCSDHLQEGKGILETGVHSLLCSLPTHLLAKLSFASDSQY
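AlphaScreen proximity signal between nickel-chelate acceptor and streptavidin donor beads (final 10 ug/mL) reports binding of 50 nM L3MBTL1 to 75 nM biotin-H3 K9me1 peptide; complex incubated with compounds 30 min at room temperature; cefsulodin titration as control.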
RECQ1 helicase – inhibitors of human RECQ1 DNA helicase; RECQ1 DNA unwinding, red fluorescence kinetic read; Potency, µM (highest dose often 57.3 µM), for the others: at the highest dose activity, negative = inhibition, usual class: inhibitors; hit rate 0.54% among 240,000;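 also: plate controls were vehicle for no effect and no enzyme for full effect; nearly all actives have a fitted effect of over 30% in size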
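RECQ1T1 50 nM; forked duplex (20 bp + 30-nt ss tails) 200 nM, ATP 2 mM final; pH 8.0, 2 mM MgCl2, 2.5 ug/ml poly(dI-dC); 15 min compound preincubation; discontinuous kinetic read over 2 h at RT.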
BLM helicase inh – blocks DNA unwinding by human BLM helicase; P54132; recombinant BLM DNA unwinding, fluorescence dequenching; Potency, µM (top dose mostly 56.1 µM), for inactives: at the top dose activity change, negative = inhibition, most hits filed as inhibitors; hit rate 0.2% among 350,000;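 also: plate controls were vehicle for no effect and no enzyme for full effect; nearly all actives have a fitted effect of over 35% in size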
TDP1 inh – blocks human tyrosyl-DNA phosphodiesterase 1; Q9NUW8; recombinant TDP1, AlphaScreen DNA substrate cleavage; Potency, µM (series often up to 130 µM), inactives show top-dose activity change, negative = inhibition, most hits filed as inhibitors; hit rate 0.28% among 350,000; AID 485290; also: % is scaled to controls: 0 for no effect and ±100 for the full control effect; nearly all actives have a fitted effect of over 40% in size
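Signal: AlphaScreen proximity between streptavidin donor and anti-FITC acceptor beads on intact substrate. Reaction: Tdp1 1 nM, substrate 15 nM final, 5 min RT after 15 min compound preincubation.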
KDM4E inh – JMJD2E (human) inhibition; B2RXH2; JMJD2E catalytic domain, FDH-coupled NADH fluorescence (FDH is formaldehyde dehydrogenase); Potency, µM (titrated, usually from 57.1 µM), inactives show top-dose activity change, negative = inhibition, hits mostly inhibitors; hit rate 1.6% among 230,000; active = well fitted inhibition curve with a large enough effect, not every such curve was filed as active; inconclusive = small, poorly fitted or top-dose-only effect, or another doubt; inactive = no such curve, though single readings can be large or run the other way;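 also: 0% = wells with enzyme and -100% = buffer wells without enzyme; nearly all actives have a fitted effect of over 50% in size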
APE1 inh-1 – APE1 (human) endonuclease inhibition | P27695 | recombinant APE1, TAMRA/BHQ-2 abasic DNA cleavage fluorescence | Potency, µM (titrated, usually from 65.8 µM), for inactives: at the top dose activity change, negative = inhibition, most hits filed as inhibitors | hit rate 0.35% among 350,000 | AID 2517;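 also: plate controls were vehicle for no effect and reference inhibitor for full effect; nearly all actives have a fitted effect of over 55% in size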
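Kinetic fluorescence read (525 ex/598 em nm, three reads 60 s apart) of AP-site incision; signal = third minus first read. Enzyme 0.75 nM, dual-labelled THF duplex 50 nM, compound preincubation 15 min RT.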
APE1 dye cs – DNA dye displacement counter-screen activity. shares compounds with APE1 inh-1. DNA fluorescent dye displacement counterscreen, fluorescence. Potency, µM (doses to about 28.5 µM), inactives show top-dose activity change, negative = inhibition, usual class: inhibitors. hit rate 7% among 480;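 also: loss of thiazole orange fluorescence as the dye is displaced from duplex DNA; 0% = ThO with dsDNA and no compound and -100% = ThO without dsDNA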
EndoIV counter – Endo IV (E. coli) inhibition counter-screen. shares compounds with APE1 inh-1. E. coli Endo IV, fluorogenic AP-site DNA cleavage. Potency, µM (titrated, usually from 27.1 µM), for inactives: top-dose activity change, negative = inhibition, usual class: inhibitors. hit rate 4% among 560. AID 2565;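 also: plate controls were uninhibited enzyme wells for no effect and no enzyme buffer wells for full effect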
APE1 inh-2 – APE1 (human) endonuclease inhibition, confirmation; shares compounds with APE1 inh-1; purified APE1, fluorogenic abasic-site DNA cleavage; Potency, µM (series often up to 57.1 µM), for the others: at the top dose activity change, negative = inhibition, usual class: inhibitors; hit rate 44% among 750; AID 2572; also: % is scaled to controls: 0 for no effect and ±100 for the full control effect; nearly all actives have a fitted effect of over 30% in size
APE1 FP inh – compounds that displace a DNA probe from human APE1 | shares compounds with APE1 inh-1 | APE1 binding to TAMRA-labelled double-stranded DNA, fluorescence polarization displacement | Potency, µM (top dose mostly 28.5 µM), for inactives: top-dose activity, negative = inhibition, usual class: inhibitors | hit rate 7% among 480; also: % is scaled to controls: 0 for no effect and ±100 for the full control effect
L3MBTL1 inh-2 – L3MBTL1 binding inhibition validated | Potency, µM, usual class: inhibitors | hit rate 91% among 500 | shares compounds with L3MBTL1 inh-1 | L3MBTL1 methyl-lysine binding inhibition, biochemical qHTS; also: nearly all actives have a fitted effect of over 70% in size
L3MBTL1 ctr – interferes with AlphaScreen signal in L3MBTL1 counterscreen; AlphaScreen counterscreen, signal inhibition; AID 602224; shares compounds with L3MBTL1 inh-1; Potency, µM (series often up to 57.1 µM), for the others: top-dose activity change, negative = inhibition, actives largely listed as inhibitors; 500 tested, under 10 active; also: 0% is about no effect
The depositor's hits bear a star; [ ] = remark or other dose. Many of the other results were omitted from the sample, so hits are more common in it than they were. Unless noted, calls follow the shape of the dose curve; as a rule, active = well fitted curve in the direction sought with a large enough effect; inconclusive = small, poorly fitted or top-dose-only effect, or another doubt; inactive = no such curve, though single readings can be large; an effect the other way counts as inactive or inconclusive. Potency is read from the fitted curve at half-maximal effect.

Screening Cc1ccc(NS(=O)(=O)c2ccc3ccccc3c2)cc1C returned TDP1 inh -2%.
Screening Cc1ccccc1N=C1NC(=O)/C(=C/c2cccn2-c2cccc(C(=O)O)c2)S1 returned L3MBTL1 inh-1 40µM*, RECQ1 helicase -19%, BLM helicase inh -5%, TDP1 inh inconclusive, KDM4E inh 8%, APE1 inh-1 18µM*, APE1 dye cs -4%, EndoIV counter 14%, APE1 inh-2 11µM*, APE1 FP inh inconclusive, L3MBTL1 inh-2 4.2* and L3MBTL1 ctr -21%.
For O=c1[nH]c(Cc2ccccc2)nc2scc(-c3ccccc3)c12 the results were RECQ1 helicase -10%, BLM helicase inh -2%, TDP1 inh -3%, KDM4E inh 5%, APE1 inh-1 inconclusive, APE1 dye cs -3%, EndoIV counter 3%, APE1 inh-2 -6%[24.4 µM] and APE1 FP inh 0%.
For CC1(C)OC(=O)C(=Cc2ccc(-c3ccc(Cl)c(C(=O)O)c3)o2)C(=O)O1 the results were L3MBTL1 inh-1 6.3µM*, RECQ1 helicase -3%, BLM helicase inh 44%, TDP1 inh 50µM*, KDM4E inh inconclusive, APE1 inh-1 22µM*, APE1 dye cs 0%, EndoIV counter 2%, APE1 inh-2 inconclusive and APE1 FP inh -4%.
`COC(=O)c1c(N)n(-c2ccc(NC(C)=O)cc2)c2nc3ccccc3nc12` gave RECQ1 helicase 2%, BLM helicase inh 2%, TDP1 inh 2%, KDM4E inh inconclusive and APE1 inh-1 -7%.
`Cc1c(O)cc2c(c1O)C(=O)CC(c1ccc(O)cc1)O2` (stereo not given) gave L3MBTL1 inh-1 4µM*, RECQ1 helicase 25µM*, BLM helicase inh -25%, TDP1 inh -8%, KDM4E inh -16%, APE1 inh-1 1.6µM*, APE1 dye cs -11%, EndoIV counter -3%, APE1 inh-2 4.5µM*, APE1 FP inh inconclusive, L3MBTL1 inh-2 6.7* and L3MBTL1 ctr 7%.
`COc1ccc(Br)c(C(=O)Nc2cc3c(cc2N2CCCCC2)n(C)c(=O)c(=O)n3C)c1` gave BLM helicase inh -1% and TDP1 inh 5%.
